DT40 TDP1 CPT – growth inhibition of DT40 Tdp1-/-;hTDP1 cells with camptothecin (screen for TDP1 inhibitors) | 420,000 tested, 12% active | Potency, µM (highest dose often 46.2 µM), hits mostly inhibitors | AID 686979 | chicken DT40 Tdp1-/-;hTDP1 cells + 20 nM CPT, ATP luminescence, 48 h; note: nearly all actives have a fitted effect of over 55% in size
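Chicken DT40 Tdp1-/- cells stably complemented with human TDP1 were seeded at 400 cells/well in medium containing 20 nM camptothecin, exposed to pin-transferred compounds, and grown at 37 °C for at least 48 hr. Viability was read as ATP luminescence.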
TDP1 cell noCPT – qHTS for Inhibitors of human tyrosyl-DNA phosphodiesterase 1 (TDP1): qHTS in cells in absence of CPT; DT40 Tdp1-/- hTDP1 cells, no CPT, ATP luminescence, 48 h; 420,000 tested, 15% active; Potency, µM (titrated, usually from 46.2 µM), usual class: inhibitors; note: nearly all actives have a fitted effect of over 55% in size
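Compound effects on proliferation are scored in DT40 Tdp1-/-;hTDP1 cells in the absence of CPT. ATP levels (CellTiter-Glo luminescence) are recorded after a ≥48 hr, 37 °C incubation.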
HT1080-NT tox – kills 2HG-producing HT-1080-NT fibrosarcoma cells | HT-1080-NT fibrosarcoma viability, CellTiter-Glo ATP luminescence, 48 h | Potency, µM (highest dose often 46.1 µM), most hits filed as cytotoxic | 360,000 tested, 1.6% active;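 note: NT is the 2HG producing partner of a matched IDH1 knockdown line; nearly all actives have a fitted effect of over 55% in size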
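Viability of the 2HG-overproducing fibrosarcoma line after 48 hours of compound exposure at 37 degrees C was determined by luminescence with CellTiter-Glo, and concentration-effect curves were then fitted and categorized.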
IL1B secr inh – inhibitors of inflammasome signaling (IL-1 beta secretion); THP-1 LPS/ATP IL-1B secretion, AlphaLISA, 16 h; hits give low values; activity change, % at 57.5 µM; 360,000 tested, 4.7% active; AID 743279; in the data active = activity change below about -50%; inconclusive = mostly about -30% to -49%
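THP-1 cells pretreated 1 hr with compounds (up to 57.5 uM final), then stimulated with LPS (250 ng/mL final) plus ATP (1.25 mM final); secreted IL-1B measured by AlphaLISA after 16 hr, decreased signal indicating inhibition.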
HT1080 IDH1KD tx – toxicity to HT-1080 IDH1 knockdown cells (counter line); HT-1080 IDH1 knockdown viability, ATP luminescence, 48 h; Potency, µM (top dose mostly 46.1 µM), actives largely listed as cytotoxic; AID 686971; 360,000 tested, 2% active
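Knockdown cells (IDH1KD HT-1080) received compounds 2 h after plating at 750 cells/well and were kept 48 h at 37 °C in 5% FBS RPMI. A CellTiter-Glo luminescence read gave % activity for curve fitting.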
ELG1 DNA repair – ELG1-dependent DNA repair inhibition; HEK293T ELG1-luciferase reporter, luminescence, 16 h; DNA damage induced by 5-fluorouridine; Potency, µM (doses to about 46.1 µM), most hits filed as inhibitors; 330,000 tested, 2.3% active; AID 504467; note: nearly all actives have a fitted effect of over 55% in size
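Quantitative HTS, concentration-response format. 2,000 cells/well co-treated with 5-fluorouridine and compound, 16 hr in 5% CO2 at 37 °C; ONE-Glo luminescence read after 30 min.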
Numbers stand for hits; 0 = inactive; ? = inconclusive; - = no result given; [ ] = dose if it differs, or a comment. In the library only some 19% were active in any assay of this set; here they are far more common. Unless noted, calls come from the whole dose curve; as a rule, active = well fitted curve in the direction sought with a large enough effect; inconclusive = small, poorly fitted or top-dose-only effect, or another doubt; inactive = no such curve, though single readings can be large; an effect the other way counts as inactive or inconclusive.

SMILES | DT40 TDP1 CPT | TDP1 cell noCPT | HT1080-NT tox | IL1B secr inh | HT1080 IDH1KD tx | ELG1 DNA repair
O=C(CCNC(=O)c1ccco1)NC(Cc1c[nH]c2ccccc12)C(=O)O (stereo not drawn) | 0 | 0 | 0 | 0 | 0 | 0
OCc1ccccc1CNCc1ccccc1 | 0 | 0 | 0 | 0 | 0[9.24 µM] | 0
Oc1ccc(C[C@@H](CN2CCCC2CN2C(=S)NC[C@@H]2Cc2ccccc2)N2C[C@H](Cc3ccccc3)N(CC3CCCCC3)C2=S)cc1 (stereo partly drawn) | 14.6µM | 20.6µM | 0 | 0 | 0 | -
COc1ccccc1/C=C/C=N\N1CCN(Cc2ccccc2Cl)CC1 | ? | 29µM | 0 | 0 | 0 | 0
CSc1ccc(CN2CCC2(C)C(=O)NC2CCN(Cc3ccccc3)CC2)cc1 (stereo not drawn) | 26µM | 18µM | 0 | 0 | 0 | -
CCOC(=O)C1=C(c2ccccc2)NC(SC)=C(C#N)C1c1ccco1 (stereo not drawn) | 18µM | 21µM | 0 | 0 | 0 | 0
COc1cccc(NC(=O)Nc2ccc3nc(N4CCN(C)CC4)cc(C)c3c2)c1 | ? | 15µM | - | - | - | -
Cn1cnc2nc[nH]c2c1=O | 0 | 0 | 0 | 0 | 0 | -
COc1cc(OC)c(OC)cc1CNC(=O)CCN1C(=O)c2cccc([N+](=O)[O-])c2C1=O | 0 | 0 | 0 | 0 | 0 | 0
COC(=O)C1(Cc2ccc3c(c2)CCC3)Cc2ccc3c(c2C1=O)CCC3 (stereo not drawn) | 21µM | ? | 0 | 0 | 0 | -
O=C(Nc1ccc2c(c1)OCO2)C(=O)c1c[nH]c2ccccc12 | 0 | 0 | ? | 0 | ? | ?
CN1c2ccccc2C(O)=C(C(=S)Nc2ccc(F)c(Cl)c2)S1(=O)=O | ? | 18.4µM | ? | 0 | 0 | 0
Cc1ccc(C(C)C)c(OCCNCCc2ccccc2)c1 | ? | 23.1µM | 0 | -90.9 | 0 | ?
Cc1nc2ccc(NS(=O)(=O)c3cccc([N+](=O)[O-])c3)cc2s1 | 18µM | 15µM | 0 | 0 | 0 | ?
Cc1cc(NC(=O)C(C)SCC(=O)N(C)CC(=O)Nc2ccc(Br)cc2C)no1 (stereo not drawn) | 0 | 0 | 0 | 0 | 0 | 0
CCOC(=O)c1c(C)[nH]c(C)c1C(=O)COC(=O)c1cc2ccccc2cc1OC | ? | 23.1µM | 0 | 0 | 0 | ?
Cc1cccc(N2CCN(C(=O)c3[nH]c(C(F)(F)F)nc3-c3ccccc3)CC2)c1C | 1.3µM | 1.3µM | ? | 0 | 0.58µM | -
Cc1[nH]n(-c2ccccc2)c(=O)c1Sc1ccc(Cl)cc1 | ? | ? | 0 | 0 | 0 | 0
CC1CCN(CCc2nc3cc(NC(=O)COc4ccc(Cl)cc4)ccc3n2C)CC1 | ? | ? | ? | -96 | ? | 0
COc1ccccc1CNc1nc(Nc2ccc(C)cc2C)c2sccc2n1 | 15µM | 7.3µM | 21µM | ? | 23µM | -
COCCn1c(C)cc(C(=O)CSc2nnc3ccccn23)c1C | 0 | 0 | 0 | 0 | 0 | ?
CCN(CC)CCn1c(=N)n(CC(=O)c2ccc(C)cc2)c2ccccc21 | 16µM | 13µM | 0 | -59 | ? | 0
Cc1ccc(Oc2coc3cc(OCC(=O)NC4CCCCC4)ccc3c2=O)cc1 | 0 | 0 | - | - | - | -
CCOC(=O)C1CCCN(C(=O)Cn2ncc3c(C)n(Cc4ccc(Cl)cc4)c(C)c3c2=O)C1 (stereo not drawn) | 8.2µM | 8.2µM | - | - | - | -
COc1ccccc1OCCC(=O)OCC(=O)Nc1cc(S(=O)(=O)N(C)C)ccc1Cl | ? | ? | 0 | 0 | 0 | 0
SMILES | DT40 TDP1 CPT | TDP1 cell noCPT | HT1080-NT tox | IL1B secr inh | HT1080 IDH1KD tx | ELG1 DNA repair
CCCCN1C(=O)C(CC(=O)NCCc2ccccn2)CC(C(=O)N2CCCCCC2)=C1C (stereo not drawn) | 0 | 0 | 0 | - | 0 | -
O=C(C[n+]1cc(-c2ccccc2)n2c1CCCCC2)c1ccc(Br)cc1 | 21µM | 23µM | 0 | -77 | 0 | ?
O=C(Nc1ccc(Br)cc1)c1cccc(C(=O)Nc2ccc(Br)cc2)c1 | ? | 21µM | - | - | - | -
COc1cc2oc(=O)cc(-c3ccc(-c4ccc(CO)cc4)cc3)c2c(OC)c1OC | 21µM | 18µM | 0 | 0 | 0 | 5.8µM
CCN(CC)C(=O)c1cccc(-c2csc(C(O)c3ccc(F)c(OC)c3)n2)c1 (stereo not drawn) | 18.4µM | 16.4µM | 1.03µM | 0 | ? | -
COc1cccc(C(=O)NCC2OCCc3ccccc32)c1 (stereo not drawn) | 0 | 0 | - | - | - | -
NS(=O)(=O)c1ccc(CCNC(=O)Cn2c(=O)c3cccn3c3ccc(F)cc32)cc1 | 0 | 0 | - | - | - | -
C=CCOc1ccc(CN(C)c2ccc(S(=O)(=O)N3CCN(C)CC3)cc2[N+](=O)[O-])cc1 | ? | ? | 0 | 0 | 0 | 0
O=C(NC1CCN(S(=O)(=O)c2cccc([N+](=O)[O-])c2)CC1)C1CCCCC1 | 0 | 0 | 0 | 0 | 0 | 0
Cc1nc2c(-c3ccccc3)c(C)[nH]n2c(=O)c1Cc1ccccc1 | ? | ? | 0 | 0 | ? | ?
COc1ccc(OC)c(-c2csc(NC(=O)CSc3nnnn3C)n2)c1 | 0 | 0 | 0 | 0 | 0 | 0
CN(C)CC1CCC/C(=C\c2ccc(OC(=O)/C=C/c3ccccc3)cc2)C1=O (stereo not drawn) | 1.3µM | 1.84µM | 0 | -110.8 | 0 | -
COc1ccc(C(=O)Nc2ccc(NC(=O)c3cc(OC)c(OC)c(OC)c3)cn2)cc1 | ? | 0 | 0 | 0 | ? | 0
O=C(CSc1nc2ccccc2c(=O)n1CCCN1CCOCC1)N1CCN(c2ccccc2)CC1 | 0 | ? | 0 | 0 | 0 | 0
CCN(CC)CCOC(=O)c1ccc(N/C=C(/C#N)c2nc(-c3cc4ccccc4oc3=O)cs2)cc1 | 1.16µM | 2.31µM | 0 | 0 | 0 | 0
CCOc1cc(C2C(C(=O)Nc3ccccc3)=C(C)Nc3ncnn32)cc(Br)c1O (stereo not drawn) | 0 | 0 | - | - | - | -
CCCS(=O)(=O)N1CC(=O)N(c2ccc(Cl)cc2)C(C)(C(=O)NC2CCCC2)C1 (stereo not drawn) | 0 | 0 | - | - | - | -
O=C(O)Cc1coc2ccc3ccccc3c12 | 0 | 0 | 0 | 0 | 0 | 0
Cc1cc(-n2c(C)cc(C(=O)CSc3nnnn3-c3ccccc3)c2C)no1 | ? | ? | ? | 0 | ? | ?
COc1cc(-c2nnc(COc3ccc4ccccc4c3)o2)cc(OC)c1OC | ? | 26µM | 0 | 0 | 0 | ?
O=c1[nH][nH]c(=O)c2nc(Nc3ccccc3)ncc12 | 0 | 0 | 0 | 0 | 0 | -
COc1cccc(C2=NS(=O)(=O)N(C)C(C(=O)Nc3cccc(O)c3)=C2)c1 | 15µM | 16µM | - | - | - | -
O=S(=O)(Nc1ccc(N2CCOCC2)cc1)c1cc(Cl)ccc1Cl | 0 | 12µM | 0 | 0 | 0 | 0
O=C(c1ccc(F)cc1)N1CCCC(C(=O)N2CCN(c3ccccc3)CC2)C1 (stereo not drawn) | 0 | ? | 0 | 0 | 0 | 0
CCC(Cn1nnc2ccccc2c1=O)NC(=O)Nc1cc(C)cc(C)c1 (stereo not drawn) | 0 | ? | - | - | - | -
O=C1CCCC1C(=O)Nc1ccc2ccccc2c1 (stereo not drawn) | 0 | 0 | 0 | ? | 0 | ?
CNC(=O)c1ccc(CSc2nc3cccnc3n2Cc2cccc(F)c2)cc1 | 3.7µM | 18µM | - | - | - | -

Screens as filed in PubChem BioAssay.
